The values below come from PubChem BioAssay (NCATS).

In experiment [1] the target is Peroxisome proliferator-activated receptor delta (Homo sapiens) (UniProt Q03181). Put plainly: qHTS assay for small molecule antagonists of peroxisome proliferator-activated receptor delta signaling (AID 588535; active means well fitted inhibition curve with a large enough effect in the signal ratio, with a control signal flat, not every such curve was filed as active; the % refers to the signal ratio). The gist of the method: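 Antagonist-mode beta-lactamase reporter (GeneBLAzer PPAR-delta-UAS-bla) in HEK293T cells, 2% charcoal/dextran FBS, 4000 cells/well. Compound titrations, 18 h at 37 C; CCF4 ratio read, IC50 and efficacy from Hill fits.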
Chain of Peroxisome proliferator-activated receptor delta (Homo sapiens) (Q03181 whole entry, looked up): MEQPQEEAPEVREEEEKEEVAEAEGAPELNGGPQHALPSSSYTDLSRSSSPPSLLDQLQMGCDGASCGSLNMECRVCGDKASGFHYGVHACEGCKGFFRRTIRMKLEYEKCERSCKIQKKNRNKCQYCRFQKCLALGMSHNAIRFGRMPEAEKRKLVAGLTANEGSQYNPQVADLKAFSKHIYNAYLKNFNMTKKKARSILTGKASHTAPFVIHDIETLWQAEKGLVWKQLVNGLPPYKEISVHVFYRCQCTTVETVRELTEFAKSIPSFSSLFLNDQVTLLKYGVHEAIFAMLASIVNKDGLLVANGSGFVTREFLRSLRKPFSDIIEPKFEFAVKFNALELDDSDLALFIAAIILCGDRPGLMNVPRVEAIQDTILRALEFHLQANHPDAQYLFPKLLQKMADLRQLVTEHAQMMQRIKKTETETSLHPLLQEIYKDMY
A general note: qHTS replaces the single test concentration by a dilution series.

The target in experiment [2] is Peroxisome proliferator-activated receptor gamma (Homo sapiens) (UniProt P37231). The experiment is described as follows: qHTS assay for small molecule agonists of peroxisome proliferator-activated receptor gamma signaling (AID 588536; active means well fitted curve in the direction sought with a large enough effect in the signal ratio, with a control signal flat, not every such curve was filed as active; the % refers to the signal ratio;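 further: 0% = DMSO basal wells and 100% = rosiglitazone at 2 µM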). The gist of the method:
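HEK293 UAS-bla reporter line, 1% charcoal/dextran FBS; titration, 16 h, 37 C; CCF4 loading 2 h RT; fluorescence 460/530 nm. Normalized to rosiglitazone 2 uM = 100%, DMSO = 0%.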

Experiment [3] shares this target. Put plainly: qHTS assay for small molecule antagonists of peroxisome proliferator-activated receptor gamma signaling (AID 588537; active means well fitted inhibition curve with a large enough effect in the signal ratio, with a control signal flat, not every such curve was filed as active; the % refers to the signal ratio;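 further: reporter cells co-stimulated with 50 nM rosiglitazone agonist during compound treatment; % of control where 0% means no effect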). The method, boiled down:
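PPARγ-UAS-bla HEK293 cells (3000/well) in 1% charcoal/dextran-stripped FBS are treated with compound, then stimulated with 50 nM rosiglitazone for 16 h at 37 °C. Read-out is CCF4 β-lactamase fluorescence after 2 h at RT. IC50 comes from Hill fits normalised to rosiglitazone and DMSO.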

Experiment [4] is described as follows: qHTS assay for small molecule agonists of retinoid X receptor alpha signaling (AID 588544). The following applies: HEK293T RXRa-UAS-bla, beta-lactamase reporter, 18 h; 530 nm emission.
Experiment [5] addresses Retinoic acid receptor RXR-alpha (Homo sapiens) (UniProt P19793). The experiment is described as above.
Experiment [6] has as its target Thyroid hormone receptor beta (Homo sapiens) (UniProt P10828). Put plainly: qHTS assay for small molecule agonists of thyroid hormone receptor beta signaling (AID 588545).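 Further: 0% = DMSO only and 100% = 10 nM T3.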 The method, boiled down: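 TR-UAS-bla-GripTite HEK 293 cells in medium with 2% charcoal/dextran FBS, 0.1 mM NEAA and 1 mM sodium pyruvate were treated with titrated compounds for 18 hrs at 37 C. Beta-lactamase reporter was read with CCF4 dye (ex 405, em 460/530 nm); EC50 from Hill fits.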

Experiment [7] in a line: qHTS assay for small molecule antagonists of retinoid X receptor alpha signaling (AID 588546; active means well fitted inhibition curve with a large enough effect in the signal ratio, with a control signal flat, not every such curve was filed as active; the % refers to the signal ratio;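 further: cells stimulated with 9-cis-retinoic acid as agonist; on the % scale 0 is the no-effect control and ±100 the full control effect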). As to conditions: HEK293T RXRa-UAS-bla, beta-lactamase ratio, antagonist mode; measured here: W530 green channel, cytotoxicity proxy. The gist of the method: (§1)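 Beta-lactamase reporter inhibition, read as CCF4 fluorescence ratio (ex 405, em 460/530 nm) after 2 h at RT. HEK293T UAS-bla cells, 2500/well, were stimulated with 9-cis-RA at 500 or 100 nM final alongside test compound for 18 h at 37 C.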

In experiment [8] the target is Vitamin D3 receptor (Homo sapiens) (UniProt P11473). The experiment is described as follows: qHTS assay for small molecule antagonists of vitamin D receptor signaling (AID 588541).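 Further: receptor activated by calcitriol during compound treatment; series mostly up to about 77 µM; on the % scale 0 is the no-effect control and ±100 the full control effect.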 The method, boiled down:
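VDR-UAS-bla HEK293T cells in 2% charcoal-stripped FBS were stimulated with 1-alpha,25-dihydroxyvitamin D3 (3 nM final) plus compound for 16 h at 37 C. The beta-lactamase CCF4 readout was normalized to 50 nM agonist and DMSO, and Hill fits gave IC50.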

The target is the same in experiment [9]. The experiment is described as follows: qHTS assay for small molecule agonists of vitamin D receptor signaling (AID 588543).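 Further: 0% = DMSO basal and 100% = reference agonist control.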 The gist of the method: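 Measured: β-lactamase reporter activity (CCF4, 405 nm excitation, 460/530 nm emission) in HEK293T VDR-UAS-bla cells after 16 h compound exposure at 37 °C. Normalization against 50 nM 1α,25-dihydroxyvitamin D3 and DMSO; Hill-fit EC50.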

Experiment [10] concerns the target Retinoic acid receptor RXR-alpha (Homo sapiens) (UniProt P19793). Put plainly: qHTS assay for small molecule antagonists of retinoid X receptor alpha signaling (AID 588546).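 Further: cells stimulated with 9-cis-retinoic acid as agonist; on the % scale 0 is the no-effect control and ±100 the full control effect.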 The following applies: HEK293T RXRa-UAS-bla, beta-lactamase ratio, antagonist mode. The method, boiled down: as §1

Structures are written as SMILES. Where “and” joins values, the source holds several entries; their conditions need not be identical. Equal entries are not always repeated. Results filed as inconclusive are left out. Calls of active or inactive are those of the source. Unless noted, the call rests on the fitted dose curve.

Chain of Peroxisome proliferator-activated receptor gamma (Homo sapiens) (P37231 whole entry, looked up): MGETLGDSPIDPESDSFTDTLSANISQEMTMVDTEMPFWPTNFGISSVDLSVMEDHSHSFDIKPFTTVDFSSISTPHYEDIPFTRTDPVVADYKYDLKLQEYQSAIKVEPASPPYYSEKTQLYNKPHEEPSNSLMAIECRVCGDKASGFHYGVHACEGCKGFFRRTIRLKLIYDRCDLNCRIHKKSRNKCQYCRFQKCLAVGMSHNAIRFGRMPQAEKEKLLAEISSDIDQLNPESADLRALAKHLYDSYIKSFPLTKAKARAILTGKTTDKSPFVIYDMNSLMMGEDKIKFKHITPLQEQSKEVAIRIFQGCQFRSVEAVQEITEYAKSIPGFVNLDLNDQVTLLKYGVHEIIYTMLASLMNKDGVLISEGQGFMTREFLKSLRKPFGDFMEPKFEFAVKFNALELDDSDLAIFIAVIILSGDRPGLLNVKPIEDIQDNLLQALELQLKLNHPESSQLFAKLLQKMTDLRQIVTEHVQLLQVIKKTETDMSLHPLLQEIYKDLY
Chain of Retinoic acid receptor RXR-alpha (Homo sapiens) (P19793 whole entry, looked up): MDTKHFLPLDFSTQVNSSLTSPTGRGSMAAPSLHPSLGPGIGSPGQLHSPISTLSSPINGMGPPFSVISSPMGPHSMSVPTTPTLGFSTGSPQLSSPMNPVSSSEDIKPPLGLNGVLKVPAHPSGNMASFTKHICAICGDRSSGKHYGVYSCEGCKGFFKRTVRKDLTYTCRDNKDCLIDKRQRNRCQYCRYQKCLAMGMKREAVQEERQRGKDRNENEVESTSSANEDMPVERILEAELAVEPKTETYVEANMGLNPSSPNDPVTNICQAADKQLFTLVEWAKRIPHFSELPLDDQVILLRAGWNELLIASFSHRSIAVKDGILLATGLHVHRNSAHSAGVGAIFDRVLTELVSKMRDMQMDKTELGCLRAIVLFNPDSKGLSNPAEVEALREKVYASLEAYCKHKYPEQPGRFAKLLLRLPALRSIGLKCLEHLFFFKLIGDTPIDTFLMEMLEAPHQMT
Chain of Vitamin D3 receptor (Homo sapiens) (P11473 whole entry, looked up): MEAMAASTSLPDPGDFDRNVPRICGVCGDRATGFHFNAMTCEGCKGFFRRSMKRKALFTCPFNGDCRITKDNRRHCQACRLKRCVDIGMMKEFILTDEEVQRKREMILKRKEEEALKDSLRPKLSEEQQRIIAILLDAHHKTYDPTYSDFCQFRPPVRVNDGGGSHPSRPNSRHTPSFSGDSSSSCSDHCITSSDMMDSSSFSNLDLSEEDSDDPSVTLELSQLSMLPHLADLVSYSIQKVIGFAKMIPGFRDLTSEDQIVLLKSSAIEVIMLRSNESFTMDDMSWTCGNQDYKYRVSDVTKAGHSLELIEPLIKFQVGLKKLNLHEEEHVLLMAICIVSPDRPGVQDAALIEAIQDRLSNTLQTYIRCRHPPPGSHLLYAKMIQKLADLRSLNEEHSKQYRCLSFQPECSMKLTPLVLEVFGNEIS
Chain of Thyroid hormone receptor beta (Homo sapiens) (P10828 whole entry, looked up): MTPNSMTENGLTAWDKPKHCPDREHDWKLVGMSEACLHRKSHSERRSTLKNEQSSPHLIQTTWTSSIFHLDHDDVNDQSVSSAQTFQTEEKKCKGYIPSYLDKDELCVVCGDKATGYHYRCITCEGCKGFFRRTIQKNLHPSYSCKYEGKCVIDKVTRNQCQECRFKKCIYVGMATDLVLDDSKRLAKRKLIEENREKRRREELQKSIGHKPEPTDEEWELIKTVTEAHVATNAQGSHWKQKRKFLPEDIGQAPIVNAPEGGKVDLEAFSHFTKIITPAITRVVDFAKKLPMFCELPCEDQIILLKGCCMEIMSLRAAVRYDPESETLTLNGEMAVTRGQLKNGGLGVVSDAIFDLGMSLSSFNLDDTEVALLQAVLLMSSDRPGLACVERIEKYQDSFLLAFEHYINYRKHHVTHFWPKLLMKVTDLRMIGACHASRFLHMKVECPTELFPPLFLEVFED

`NCCO/C=C/[C@H](N)C(=O)O`: the compound was called inactive in experiment [1], in [2], in [3], in experiment [5] and in experiment [6]. In addition, the max response in experiment [4] was -3.57%; in experiment [7] it was -8.31%.

Regarding `C/C=C/C=C/C(=O)O`, the outcome in [1], in experiment [2], in [8], in [9], in experiment [5] and in [6] was inactive. The max response in experiment [4] was -7.77%; in [7] it was -4.17%.

With `Nc1ncnc2c1ncn2[C@H]1CC[C@@H](CO)O1`, the result in [1], in [2], in experiment [3], in experiment [8], in experiment [9] and in experiment [5] was inactive. Besides, the call in experiment [6] was inactive. Besides, the max response in experiment [4] was 11.3% and 13.8%; in [7], 0.911%.

For the compound `CCCCO`, the outcome in experiment [1], in experiment [2], in [3], in experiment [8], in [9] and in experiment [5] was inactive. For the same compound, the compound was classed as inactive in [6]. Further, the max response in [4] was -9.48% and 0.366%; in experiment [7] it was 1.36% and -14.8%; in [10] it was 4.41% (inactive) and -4.75% (inactive).

In the case of `CCCCCCCCCCCCCCCCCC(=O)OC[C@@H](O)[C@H]1OC[C@H](O)[C@H]1O`, the compound was called inactive in [1], in experiment [2], in experiment [3], in [8], in experiment [9] and in experiment [5]. The call in [6] was inactive. The max response in [4] is -15.4%; in experiment [7], -3.05%.

Consider `OCC(O)CO`, for which the compound was classed as inactive in experiment [1], in [2], in [3], in experiment [8], in [9] and in experiment [5]. Also, the call in experiment [6] was inactive. The max response was -13.7% and 0.479% in experiment [4]; -6.53% and 10.4% in [7].

In the case of `CC(C)CCCCCCc1ccc(O)cc1`, the result in experiment [1], in experiment [2], in experiment [3], in [8], in experiment [9] and in experiment [6] was inactive.

As to `C=CC(C)(O)CC/C=C(\C)CCC=C(C)C` (stereo not given), the compound was called inactive in experiment [1], in experiment [2], in [3], in experiment [5] and in experiment [6]. Also, the max response is 4.32% in experiment [4] and -3.85% in experiment [7].

As for `CO[C@@H]1[C@H](OC(=O)/C=C/C=C/C=C/C=C/C(=O)O)CC[C@]2(CO2)[C@H]1[C@@]1(C)O[C@@H]1CC=C(C)C`, the call in experiment [1], in [2], in experiment [3], in experiment [9], in experiment [5] and in [6] was inactive. Besides, the max response in [4] is 11.1%; in [7], -0.294%.

Consider `CC1=CCC2CC1C2(C)C` (stereo not given), for which the compound was called inactive in [1], in experiment [2], in experiment [3], in [8], in experiment [9] and in experiment [5]. In addition, the compound was classed as inactive in [6]. Moreover, the values for the max response in experiment [4] and in experiment [7] were -0.211% and -2.11%, respectively.

With `CC(C)[C@@H]1CC[C@@H](C)C[C@H]1O`, the result in experiment [1], in experiment [2], in experiment [3], in [8], in [9] and in experiment [5] was inactive. Moreover, in experiment [6], the outcome was inactive. Further, the max response in experiment [4] is -16.2%.

Consider `CO`, for which the call in experiment [1], in experiment [2], in [8], in [9], in [5] and in experiment [6] was inactive. Moreover, the max response was -9.41% in [4] and -6.65% in experiment [7].

As for `Cc1ccc(S(=O)(=O)O)cc1C`, the call in experiment [1], in experiment [2], in [8], in [9] and in experiment [5] was inactive. For the same compound, the max response in [4] is -1.2%; in experiment [7] it was -21.8%.

In the case of `OCl`, the call in experiment [1], in [2], in [8], in [9], in [5] and in experiment [6] was inactive. The max response in experiment [4] was -6.54%; in experiment [7] it was 1.84%; in experiment [10] it was 40.5% (inactive).

`Nc1ccc(N=Nc2ccccc2)c(N)n1`: the compound was classed as inactive in experiment [1], in experiment [2], in experiment [3], in experiment [8], in experiment [9] and in experiment [5]. Also, the values for the max response in experiment [4], in [7] and in experiment [10] were -10.9%, -12.2% and -21% (inactive), respectively.

In the case of `CC(C)O`, the outcome in experiment [1], in experiment [2], in [8], in experiment [9] and in experiment [5] was inactive. Also, the max response in experiment [4] is -10.8%; in experiment [7], -15.1%.

For `OB(O)O`, the call in [1], in [2], in [3], in experiment [8], in [9] and in experiment [5] was inactive. Besides, the call in experiment [6] was inactive. Also, the max response in [4] was -5.98% and -1.26%; in experiment [7], -7.19% and -10.5%.

Take `c1ccc2ccccc2c1`: the compound was classed as inactive in experiment [1], in experiment [2], in experiment [3], in experiment [8], in experiment [9] and in experiment [5]. In [6], the call was inactive. In addition, the max response was -8.1% and -18.9% in experiment [4]; -9.07% and -13.7% in experiment [7].

Take `Cc1ncc[nH]1`: the call in experiment [1], in experiment [2], in experiment [3], in [8], in [9] and in experiment [5] was inactive. For the same compound, the compound was classed as inactive in [6]. For the same compound, the figures for the max response in [4] and in experiment [7] were 5.14% and 2.25%, respectively.

`Nc1nccs1`: the compound was called inactive in [1], in [2], in experiment [8], in [9], in experiment [5] and in experiment [6]. Moreover, the max response in [4] is -14.1%; in [7], -5.85%.

Turning to `OC[C@H]1O[C@@](CO)(O[C@H]2O[C@H](CO)[C@@H](O)[C@H](O)[C@H]2O)[C@@H](O)[C@@H]1O`, the call in experiment [1], in [2], in experiment [3], in [5] and in experiment [6] was inactive. In addition, the max response was -0.27% in experiment [4] and -3.43% in [7].

Take `Cc1ccc(S(=O)(=O)NCl)cc1`: the call in [1], in experiment [2], in experiment [3], in [5] and in [6] was inactive. The max response in [4] was -13.1%; in experiment [7], -12.9%; in experiment [10], 17.1% (inactive).
